Several values for one entry are separate records, joined by “and”; a condition that tells them apart may be missing. Identical values can stand only once. Results filed as inconclusive are left out. The source holds several records for some structures; these can differ, active in one and inactive in another. Activity calls are given as the source filed them. Unless noted, the call rests on the fitted dose curve.

The nature of experiment [1]: Nuclear factor erythroid 2-related factor 2/antioxidant responsive element (Nrf2/ARE) small molecule agonists: qHTS cell viability counter screen in human keratinocytes (AID 1919968; active means well fitted curve in the direction sought with a large enough effect in the repeat runs; an effect the other way counts as inactive or inconclusive; further: nearly all actives have a fitted effect of over 55% in size). The procedure, abridged:
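Seed 1,500 KeratinoSens cells per well, then incubate 5 h at 37 C/5% CO2. Add compounds in DMSO and incubate 23 h. Add CellTiter-Fluor, wait 1 h and read fluorescence.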
On the technique in general: qHTS replaces the single test concentration by a dilution series.

Experiment [2] can be described thus: Nuclear factor erythroid 2-related factor 2/antioxidant responsive element (Nrf2/ARE) small molecule agonists: luciferase reporter gene qHTS assay in human keratinocytes (AID 1919969). Further: nearly all actives have a fitted effect of over 35% in size. Further: potency means the concentration at half of the fitted maximal effect. Background: A reporter such as luciferase makes a cellular process visible.
Experiment [3] has as its target Gonadotropin-releasing hormone receptor (Homo sapiens) (UniProt P30968). In words: Human gonadotropin-releasing hormone receptor (GnRHR) small molecule agonists, calcium flux assay in GnRHR-HEK293 cells (AID 1920063). Further: nearly all actives have a fitted effect of over 35% in size. The procedure, abridged:
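Cells: HEK293 stably expressing human GnRHR. Steps: overnight (18 h) culture, 1 h calcium dye loading at 37 C, compound addition, kinetic fluorescence read at 480/540 nm. Each compound tested at 15 concentrations in triplicate.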
On the technique in general: Calcium assays in cells follow changes in intracellular calcium, usually with a dye or a luminescent sensor.

For experiment [4], the target named is KiSS-1 receptor (Homo sapiens) (UniProt Q969F8). The experiment can be described thus: Human kisspeptin (KISS1R) small molecule agonists, calcium flux assay in KISS1R-HEK293 cells (AID 1920064; active means well fitted curve in the direction sought with a large enough effect in the repeat runs; an effect the other way counts as inactive or inconclusive). The procedure, abridged:
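Cells plated and incubated 18 h; dye added, 1 h at 37 C; compounds in DMSO pinned in; signal read at 480/540 nm every second for 3 min. Each compound tested at 15 concentrations in triplicate.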

Experiment [5] can be described thus: G protein-coupled receptor (GPCR) small molecule agonists, calcium flux assay: HEK293 wild type cell line counter screen (AID 1920065). The essentials:
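Counter-screen of the Tox21 10K library for non-specific calcium release: dye-loaded cells received compounds in DMSO and were monitored by kinetic fluorescence (480/540 nm, 3 min). Fifteen concentrations, run in triplicate.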

The nature of experiment [6]: p53 small molecule agonists, cell-based qHTS assay with human liver microsomes: qHTS cell viability counter screen (AID 1963579). Further: nearly all actives have a fitted effect of over 45% in size. The procedure, abridged: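 Metabolically activated exposure: compounds, human liver microsomes and NADPH (0.5 mg/mL final apiece) were added to p53RE-bla cells seeded 5 h earlier, left 16 h at 37 C, and then assessed for viability by CellTiter-Glo luminescence.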

Experiment [7] can be described thus: p53 small molecule agonists, cell-based qHTS assay with rat liver microsomes: qHTS cell viability counter screen (AID 1963580). Further: nearly all actives have a fitted effect of over 45% in size. The procedure, abridged: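 In HCT-116 cells carrying a p53 response element-bla reporter, compounds were metabolically activated in situ by rat liver microsomes with NADPH over 16 h. Cell ATP content then served as the cytotoxicity measure.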

Experiment [8] can be described thus: p53 small molecule agonists, cell-based qHTS assay: qHTS cell viability counter screen (AID 1963581). Further: nearly all actives have a fitted effect of over 45% in size. The essentials: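 Cells: HCT-116 with p53 response element-driven beta-lactamase. Treatment: 16 h, 37 C, compounds in DMSO. Read: CellTiter-Glo luminescence after 30 min RT.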
Experiment [9] has as its target Beta-2 adrenergic receptor (Homo sapiens) (UniProt P07550). In words: Adrenergic beta2 receptor (ADRB2) small molecule agonists, cell-based qHTS assay (AID 1963593).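 Further: CHO cells stably overexpressing human ADRB2.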 The procedure, abridged:
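CHO cells stably over-expressing ADRB2 were plated overnight at 37C, then dosed with compounds plus a stimulation mix containing 100uM IBMX and 25uM Ro-20-1724 for 0.5hr at room temperature. cAMP was measured by HTRF competition, 1hr.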

In experiment [10] the target is D(2) dopamine receptor (Homo sapiens) (UniProt P14416). In words: Dopamine D2 receptor (DRD2) small molecule agonists, cell-based qHTS assay (AID 1963594). Further: nearly all actives have a fitted effect of over 35% in size. The essentials:
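HEK293 cells stably expressing DRD2 were cultured 24 h at 37 C, then given Ro20-1724 (0.1 mM final) and compounds for 10 min at room temperature. NKH477 (200nM) was then added for 30 min. cAMP was read by HTRF.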

Experiment [11] shares this target. The experiment can be described thus: Dopamine D2 receptor (DRD2) small molecule antagonists, cell-based qHTS assay (AID 1963595; active means well fitted inhibition curve with a large enough effect in the signal ratio in the repeat runs, with a control signal flat; the % refers to the signal ratio). The procedure, abridged:
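Antagonism was scored as restored cAMP in HEK293-DRD2 cells. These cells were stimulated with 200 nM NKH477 and 12 nM quinpirole for 30 min at room temperature, in the presence of 0.1 mM Ro20-1724.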

Experiment [12] concerns the target 5-hydroxytryptamine receptor 2A (Homo sapiens) (UniProt P28223). The experiment can be described thus: 5-hydroxytryptamine receptor 2A (HTR2A) small molecule antagonists, cell-based qHTS assay (AID 1963586). Further: nearly all actives have a fitted effect of over 45% in size. Further: potency means the concentration at half of the fitted maximal effect. The essentials: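 Antagonist-mode intracellular calcium assay: DOI (4 nM) added after 5 min compound pre-incubation at room temperature to dye-loaded HTR2A-CHO cells. Fluorescence followed for 3 min, sampled every second.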

Experiment [13] has the same target. In words: 5-hydroxytryptamine receptor 2A (HTR2A) small molecule agonists, cell-based qHTS assay (AID 1963587). Further: nearly all actives have a fitted effect of over 30% in size. The procedure, abridged: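 HTR2A-CHO cells, plated 18 h at 37 C/5% CO2, dye-loaded 1 h at 37 C; compounds in DMSO added by pin tool (agonist mode). Intracellular calcium flux read as kinetic fluorescence on FDSS over 2 min at 1 s intervals.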
The target in experiment [14] is Muscarinic acetylcholine receptor M1 (Homo sapiens) (UniProt P11229). In words: Cholinergic receptor muscarinic 1 (CHRM1) small molecule agonists, cell-based qHTS assay (AID 1963589). Further: nearly all actives have a fitted effect of over 35% in size. The procedure, abridged: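 Agonist-mode qHTS in CHO cells stably carrying human muscarinic M1. Intracellular calcium is tracked by fluorescence every second after compound transfer; each compound runs at 15 concentrations in three independent runs.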

Experiment [15] is described as follows: cAMP Responsive Elements (CRE) small molecule agonists, cell-based qHTS assay (AID 1963590). The procedure, abridged: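 Agonist mode qHTS in CRE-bla HEK 293T cells: compounds dosed from DMSO for 3 h at 37 C/5% CO2, followed by LiveBLAzer B/G FRET substrate for 2 h at room temperature.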
Experiment [16] is described as follows: cAMP Responsive Elements (CRE) small molecule antagonists, cell-based qHTS assay (AID 1963591; active means well fitted inhibition curve with a large enough effect in the signal ratio in the repeat runs, not every such curve was filed as active; the % refers to the signal ratio). The procedure, abridged:
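Antagonist mode: test compounds are co-incubated with the adenylyl cyclase activator NKH477 (0.25 uM final) on CRE-bla HEK293T cells for 3 h at 37 °C, followed by LiveBLAzer substrate loading.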

Experiment [17] addresses Beta-2 adrenergic receptor (Homo sapiens) (UniProt P07550). The experiment can be described thus: Adrenergic beta2 receptor (ADRB2) small molecule antagonists, cell-based qHTS assay (AID 1963592). Further: series mostly up to about 92 µM; nearly all actives have a fitted effect of over 50% in size. The essentials: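 Cells (CHO, stable ADRB2 overexpression) incubated 18-20hr at 37C; compounds added from DMSO; agonist mix (1nM isoproterenol, 100uM IBMX, 25uM Ro-20-1724) added; 0.5hr RT; d2-cAMP and anti-cAMP-cryptate added; 1hr RT; 665/615 nm read.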

Experiment [18] has as its target Muscarinic acetylcholine receptor M1 (Homo sapiens) (UniProt P11229). The experiment can be described thus: Cholinergic receptor muscarinic 1 (CHRM1) small molecule antagonists, cell-based qHTS assay (AID 1963588). Further: nearly all actives have a fitted effect of over 40% in size. Further: potency means the concentration at half of the fitted maximal effect. The essentials:
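CHRM1-CHO calcium-flux assay, antagonist mode. Cells were seeded 18 h, dye-loaded 1 h at 37 C and given compound for 5 min at RT, then acetylcholine was added at 50nM. FDSS fluorescence was read 3 min; 15 concentrations, three runs.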
On the % scale 0 is the no-effect control and ±100 the full control effect.

5-hydroxytryptamine receptor 2A (Homo sapiens), sequence (P28223 whole entry, looked up): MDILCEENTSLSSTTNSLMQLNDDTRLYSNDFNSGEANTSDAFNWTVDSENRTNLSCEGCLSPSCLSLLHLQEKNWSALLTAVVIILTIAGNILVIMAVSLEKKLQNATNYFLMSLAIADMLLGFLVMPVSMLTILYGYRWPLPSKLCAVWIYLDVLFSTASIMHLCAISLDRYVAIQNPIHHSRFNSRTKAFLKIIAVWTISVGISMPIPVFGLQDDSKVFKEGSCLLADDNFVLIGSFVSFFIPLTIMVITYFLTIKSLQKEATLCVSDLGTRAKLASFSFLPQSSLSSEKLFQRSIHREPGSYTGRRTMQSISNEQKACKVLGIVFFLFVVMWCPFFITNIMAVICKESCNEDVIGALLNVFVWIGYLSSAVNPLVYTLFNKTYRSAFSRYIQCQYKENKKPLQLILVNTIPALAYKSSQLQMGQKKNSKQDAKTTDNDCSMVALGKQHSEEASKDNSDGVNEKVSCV
D(2) dopamine receptor (Homo sapiens), sequence (P14416 whole entry, looked up): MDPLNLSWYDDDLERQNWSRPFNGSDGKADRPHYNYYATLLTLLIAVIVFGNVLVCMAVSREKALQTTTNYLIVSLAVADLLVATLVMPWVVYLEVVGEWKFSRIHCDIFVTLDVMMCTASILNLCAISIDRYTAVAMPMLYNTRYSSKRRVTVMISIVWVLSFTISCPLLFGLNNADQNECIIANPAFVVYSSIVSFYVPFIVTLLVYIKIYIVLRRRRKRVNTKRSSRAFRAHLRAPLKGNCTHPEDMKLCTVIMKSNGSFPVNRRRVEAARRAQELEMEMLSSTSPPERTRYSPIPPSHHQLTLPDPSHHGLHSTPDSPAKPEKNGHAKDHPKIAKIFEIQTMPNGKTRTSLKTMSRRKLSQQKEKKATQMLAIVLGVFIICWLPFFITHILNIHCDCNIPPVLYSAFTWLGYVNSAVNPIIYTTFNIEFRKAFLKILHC
Beta-2 adrenergic receptor (Homo sapiens), sequence (P07550 whole entry, looked up): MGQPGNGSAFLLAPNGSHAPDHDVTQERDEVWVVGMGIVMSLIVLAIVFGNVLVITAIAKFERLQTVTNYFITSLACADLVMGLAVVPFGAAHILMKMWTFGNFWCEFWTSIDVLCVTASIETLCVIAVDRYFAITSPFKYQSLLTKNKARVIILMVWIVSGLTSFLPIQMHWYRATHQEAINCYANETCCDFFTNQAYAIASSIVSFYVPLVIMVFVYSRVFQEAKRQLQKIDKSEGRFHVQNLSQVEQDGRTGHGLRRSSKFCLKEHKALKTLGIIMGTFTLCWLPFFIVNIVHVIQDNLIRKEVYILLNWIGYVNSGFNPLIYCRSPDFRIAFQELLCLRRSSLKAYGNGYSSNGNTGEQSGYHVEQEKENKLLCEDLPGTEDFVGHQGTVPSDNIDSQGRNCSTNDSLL
Gonadotropin-releasing hormone receptor (Homo sapiens), sequence (P30968 whole entry, looked up): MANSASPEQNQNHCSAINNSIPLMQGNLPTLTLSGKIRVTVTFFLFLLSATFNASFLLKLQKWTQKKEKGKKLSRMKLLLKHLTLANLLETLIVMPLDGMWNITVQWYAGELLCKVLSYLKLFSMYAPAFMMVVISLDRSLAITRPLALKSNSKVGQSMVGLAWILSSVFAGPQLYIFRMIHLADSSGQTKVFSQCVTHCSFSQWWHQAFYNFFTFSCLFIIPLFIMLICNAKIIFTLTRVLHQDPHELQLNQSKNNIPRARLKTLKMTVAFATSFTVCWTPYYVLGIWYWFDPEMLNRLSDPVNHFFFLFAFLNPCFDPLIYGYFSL
Muscarinic acetylcholine receptor M1 (Homo sapiens), sequence (P11229 whole entry, looked up): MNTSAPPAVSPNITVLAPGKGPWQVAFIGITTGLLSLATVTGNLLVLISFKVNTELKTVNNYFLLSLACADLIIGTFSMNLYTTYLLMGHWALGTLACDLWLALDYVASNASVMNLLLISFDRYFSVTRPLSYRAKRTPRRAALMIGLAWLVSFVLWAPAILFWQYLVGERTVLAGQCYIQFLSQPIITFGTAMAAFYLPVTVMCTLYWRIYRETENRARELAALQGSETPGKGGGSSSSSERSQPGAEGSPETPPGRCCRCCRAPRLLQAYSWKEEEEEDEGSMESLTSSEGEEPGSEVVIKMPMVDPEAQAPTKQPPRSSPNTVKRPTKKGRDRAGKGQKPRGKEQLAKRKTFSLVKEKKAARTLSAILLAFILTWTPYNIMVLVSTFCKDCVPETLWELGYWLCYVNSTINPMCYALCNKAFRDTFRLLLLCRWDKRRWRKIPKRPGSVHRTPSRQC
KiSS-1 receptor (Homo sapiens), sequence (Q969F8 whole entry, looked up): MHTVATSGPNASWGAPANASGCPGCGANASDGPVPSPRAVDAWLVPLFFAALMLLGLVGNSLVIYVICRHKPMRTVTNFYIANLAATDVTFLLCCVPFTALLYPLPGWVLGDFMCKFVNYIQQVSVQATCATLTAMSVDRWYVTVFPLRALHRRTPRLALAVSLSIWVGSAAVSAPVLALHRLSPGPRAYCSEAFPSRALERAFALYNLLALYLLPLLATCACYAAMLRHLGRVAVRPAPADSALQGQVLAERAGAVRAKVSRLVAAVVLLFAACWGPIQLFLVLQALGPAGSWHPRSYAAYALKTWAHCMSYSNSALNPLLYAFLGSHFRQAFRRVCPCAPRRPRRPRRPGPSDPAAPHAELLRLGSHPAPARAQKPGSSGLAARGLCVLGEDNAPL

Regarding `CC1(C)O[C@@H]2C[C@H]3[C@@H]4C[C@H](F)C5=CC(=O)C=C[C@]5(C)[C@@]4(F)[C@@H](O)C[C@]3(C)[C@]2(C(=O)CO)O1`, the Potency result in experiment [1], in experiment [2], in [3], in experiment [4], in [5] and in experiment [6] was “inactive” throughout. Besides, the Potency entry in [7], in [8], in experiment [9], in [10] and in experiment [11] was “inactive” in each case.

For `CC(C)(N=C=O)c1cccc(C(C)(C)N=C=O)c1`, the Potency entry in experiment [1], in [2], in [3], in experiment [4], in experiment [5] and in [6] was “inactive” each time. In addition, the Potency entry in [7], in experiment [8], in [12], in experiment [13], in [14] and in [15] was “inactive” throughout. Besides, the Potency entry in experiment [16], in experiment [17] and in [11] was “inactive” each time.

In the case of `CCOC(=O)C(C)Oc1ccc(Oc2cnc3cc(Cl)ccc3n2)cc1` (stereo not given), the Potency entry in experiment [1], in [2], in [3], in [4], in experiment [5] and in experiment [6] was “inactive” each time. Further, the Potency result in [7], in experiment [12], in experiment [13], in [14], in [17] and in experiment [10] was “inactive” in each case. For the same compound, the Potency result in experiment [11] is “inactive”.

With `Oc1ccc2cc(SSc3ccc4cc(O)ccc4c3)ccc2c1`, the Potency entry in experiment [1], in experiment [3], in experiment [4], in experiment [5], in experiment [6] and in experiment [7] was “inactive” in each case. For the same compound, the Potency result in experiment [8], in experiment [13], in [18], in [14], in [10] and in [11] was “inactive” each time. Besides, the Potency in experiment [2] is 68.7 µM (active) and 68.6 µM (active).

Turning to `CC(C)c1ccc(S(=O)(=O)O)cc1`, the Potency entry in experiment [1], in experiment [2], in [3], in experiment [4], in experiment [5] and in experiment [7] was “inactive” in each case. The Potency result in experiment [8], in experiment [12], in experiment [13], in experiment [18], in experiment [14] and in experiment [15] was “inactive” in each case. The Potency result in [16], in experiment [17], in [9], in experiment [10] and in [11] was “inactive” each time.

With `CCCCCCCCCCCC(=O)N(C)CC(=O)O`, the Potency result in experiment [1], in experiment [3], in experiment [4], in [5], in experiment [6] and in experiment [7] was “inactive” throughout. Further, the Potency result in experiment [8], in [12], in [18], in experiment [9], in experiment [10] and in experiment [11] was “inactive” in each case. The activity, positive = activation in [2] is 0.794% [at 8.39 µM] (inactive). In addition, the activation is -0.383% [at 6.97 µM] (inactive) in experiment [14] and -0.74% [at 8.39 µM] (inactive) in [15]. In addition, in experiment [16], the activity change, negative = inhibition is 5.29% [at 8.39 µM] (inactive).

Consider `O=C(COc1ccc(Cl)cc1)N1CCN(Cc2ccc3c(c2)OCO3)CC1`, for which the Potency entry in experiment [1], in [2], in experiment [3], in [4], in experiment [5] and in experiment [6] was “inactive” in each case. For the same compound, the Potency result in experiment [7], in experiment [8], in experiment [14], in experiment [15], in [16] and in experiment [17] was “inactive” in each case. Also, the Potency entry in experiment [10] and in experiment [11] was “inactive” each time. Besides, the Potency in [12] is 29.8 µM (active) and inactive; in experiment [18] it was 37.5 µM (active) and inactive.

Take `CN(Cc1cnc2nc(N)nc(N)c2n1)c1ccc(C(=O)N[C@@H](CCC(=O)O)C(=O)O)cc1`: the Potency entry in experiment [1], in [2], in experiment [3], in experiment [4], in experiment [5] and in experiment [6] was “inactive” throughout. Further, the Potency entry in [15], in experiment [16], in [17], in experiment [10] and in experiment [11] was “inactive” in each case.

For `CC(=O)[C@@]1(O)CC[C@H]2[C@@H]3CCC4=CC(=O)CC[C@]4(C)[C@H]3CC[C@@]21C`, the Potency entry in experiment [1], in [2], in experiment [3], in experiment [4], in experiment [5] and in experiment [6] was “inactive” in each case. Also, the Potency entry in experiment [7], in [8], in [15], in experiment [17], in experiment [9] and in experiment [10] was “inactive” throughout. In addition, the Potency entry in experiment [11] is “inactive”.

The values above are taken from PubChem BioAssay (Tox21).
